Screening results (PubChem BioAssay)
Tau fibril FP – blocks human tau fibril formation measured by polarization; K18 P301L tau heparin fibrillization, Alexa594 FP, 6 h; P10636; Potency, µM (top dose mostly 57.7 µM), for inactives: top-dose activity, negative = inhibition, most hits filed as inhibitors; 280,000 compounds, 0.39% hits; further: potency means the concentration at half of the fitted maximal effect; nearly all actives have a fitted effect of over 55% in size
Target sequence (P10636 561-689 P618L limits assumed): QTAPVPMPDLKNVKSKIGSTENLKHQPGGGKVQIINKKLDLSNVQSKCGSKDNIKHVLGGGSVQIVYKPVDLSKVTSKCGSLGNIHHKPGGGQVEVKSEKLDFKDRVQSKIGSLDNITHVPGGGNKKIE
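Human K18 P301L fragment (15 uM unlabeled plus 0.24 uM Alexa 594-labeled) in 100 mM sodium acetate pH 7 with compound, aggregation induced by 20 uM heparin for 6 hr at 37 C. ThT (30 uM) added for 1 hr, then Alexa 594 FP read.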
PNC assembly inh – inhibitors of perinucleolar compartment assembly. PC3M PTB-GFP, PNC prevalence imaging, 16 h; hits give low values. activity change (PNC), negative = inhibition, % at 10 µM. 140,000 compounds, 3.1% hits;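 active means readout at or below -70, meaning at least 70% loss of cells showing the perinucleolar compartment, a nuclear body marking cancer cells; inconclusive means readout between -30 and a set limit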;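 further: plate controls were DMSO wells for no effect and camptothecin positive control wells for full effect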
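Compounds are pinned in duplicate onto adhered PC3M cells stably expressing GFP-tagged PTB and incubated 16 h at 37 C. Cells are then fixed, nuclei stained with Hoechst, and PNC-positive cells counted.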
TexasRed fluor – alters Texas Red total fluorescence, flagging assay interference; TRb/SRC2 Texas Red total fluorescence interference; Potency, µM (top dose mostly 106 µM), without a hit: at the top dose fluorescence change, negative = quenching; 280,000 compounds, 0.29% hits; AID 1479; active means well fitted curve in either direction with a large enough effect; inconclusive means small, poorly fitted or top-dose-only effect; further: potency means the concentration at half of the fitted maximal effect
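Human TRβ ligand-binding domain (0.6 uM) and Texas Red SRC2 peptide (20 nM) in Tris buffer with 1 uM T3 and 5% DMSO were incubated with pinned compound for 5 hr at ambient temperature. Total fluorescence was computed as S + 2P (555/632 nm).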
Tau fluor cs – counter-screen for tau fibril formation inhibitors. tau K18 P301L Alexa594 fluorescence, heparin fibrillization. Potency, µM (doses to about 57.7 µM), without a hit: at the highest dose activity change, negative = decrease. 280,000 compounds, 0.93% hits; further: potency means the concentration at half of the fitted maximal effect; nearly all actives have a fitted effect of over 55% in size
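Human K18 P301L tau (15 uM unlabeled plus 0.24 uM Alexa 594-labeled, final) in 100 mM sodium acetate pH 7 was mixed with compound and 20 uM heparin and incubated 6 hr at 37 C.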
Tau ThT inhib – tau fibrillization inhibition (ThT binding). P10636. recombinant tau K18 P301L (four-repeat tau fragment), heparin-induced fibrillization, ThT fluorescence. Potency, µM (titrated, usually from 57.4 µM), inactives show at the highest dose activity, negative = inhibition, most hits filed as inhibitors. 270,000 compounds, 2.1% hits; further: potency means the concentration at half of the fitted maximal effect; nearly all actives have a fitted effect of over 55% in size
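In this qHTS, human K18 P301L tau is incubated with compound and heparin for 6 hr at 37 C, and Thioflavin T fluorescence then reports fibril load.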
TRb SRC2 PPI – inhibitors of human thyroid hormone receptor beta-SRC2 interaction; P10828; TRbeta-SRC2 peptide binding, fluorescence polarization; receptor liganded with 1 µM T3; Potency, µM (series often up to 106 µM), without a hit: at the highest dose activity change, negative = inhibition, hits mostly inhibitors; 280,000 compounds, 0.065% hits;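 further: potency means the concentration at half of the fitted maximal effect; plate controls were bound peptide for no effect and peptide without receptor for full effect; nearly all actives have a fitted effect of over 50% in size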
Target sequence (P10828 whole entry, looked up): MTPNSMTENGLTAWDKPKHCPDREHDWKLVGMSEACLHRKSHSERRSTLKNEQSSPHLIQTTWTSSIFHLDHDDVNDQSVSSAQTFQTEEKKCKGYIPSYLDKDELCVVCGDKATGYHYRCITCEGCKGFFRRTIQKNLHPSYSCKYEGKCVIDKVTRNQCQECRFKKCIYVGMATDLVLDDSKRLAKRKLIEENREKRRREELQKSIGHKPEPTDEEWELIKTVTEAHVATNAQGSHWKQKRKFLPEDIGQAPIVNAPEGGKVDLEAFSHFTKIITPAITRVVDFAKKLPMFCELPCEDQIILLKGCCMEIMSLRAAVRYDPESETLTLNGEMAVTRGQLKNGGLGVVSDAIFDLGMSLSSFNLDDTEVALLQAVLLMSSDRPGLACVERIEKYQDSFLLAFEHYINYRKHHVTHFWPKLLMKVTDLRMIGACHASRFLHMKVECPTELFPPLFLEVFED
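Fluorescence polarization of 20 nM Texas Red SRC2 peptide (20-aa NR interaction domain) bound to 0.6 uM human TRb ligand-binding domain, with 1 uM T3, after 5 hr at ambient temperature; inhibition seen as decreased polarization.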
* marks the source's active call; other numbers are inactive results; ? = inconclusive; / = no result shown; [ ] = another dose, or the depositor's remark. This is a sample that favours compounds with a hit; in the whole collection about 4.6% have one here. Unless noted, the call rests on the fitted dose curve; in most records, active means well fitted curve in the direction sought with a large enough effect; inconclusive means small, poorly fitted or top-dose-only effect, or another doubt; inactive means no such curve, though single readings can be large; an effect the other way counts as inactive or inconclusive. Unless noted, on the % scale 0 is the no-effect control and ±100 the full control effect.

SMILES	Tau fibril FP	PNC assembly inh	TexasRed fluor	Tau fluor cs	Tau ThT inhib	TRb SRC2 PPI
COCCOC(=O)c1c(C)oc2ccc(OC(=O)N(C)C)cc12	2.1%	18.0	0.4%	-0.7%	0.1%	-20.1%
NNC(=O)CN1C(=O)CN=C(c2ccccc2)c2cc(Br)ccc21	1.7%	/	-2.3%	10.5%	9.8%	-5.9%
CCc1ccc(OCC(=O)N2CCN(CCc3ccncc3)CC2)cc1	4.9%	/	708µM*[quencher]	-6.8%	-9.6%	-15.8%
CCOC(=O)c1ccc(NC(=O)CSc2nc3c(cc2C#N)N2CCC3CC2)cc1	-5.8%	/	2.9%	?	?	-3.6%
CN1CCN(CCC(C#N)(c2ccccc2)c2ccccc2)CC1	-2.9%	-1.6	-2.5%	-3.5%	-4.5%	-12.7%
O=C(O)[C@@H]1CSC(c2cccnc2)N1 (some centres undefined)	-2.1%	/	-1.7%	-3.3%	-19.6%	6.7%
O=[N+]([O-])c1cc(-c2ccc([As](=O)(O)O)cc2)ccc1[As](=O)(O)O	5.5%	/	-1.9%	-2.2%	-4.2%	-5.8%
Cc1cc(C)c(NC2=NCCCS2)c(C)c1	1.4%	64.1	-1.7%	0.0%	2.4%	8.4%
N=C(N)c1c(O)n(C2CCCCC2)c(=O)n(C2CCCCC2)c1=O	28.2µM*	26.0	-1.2%	?	0.4%	3.8%
CCOC(=O)c1ccc(NC(=O)C2C3C=CC(O3)C2C(=O)O)cc1 (centres undefined)	-2.4%	-91.0*	-0.3%	5.3%	-10.3%	-13.9%
Cc1c(C)n(O)c2ccc3nonc3c12	?	/	-0.5%	-28.6%	31.6µM*	4.2%
Cn1cccc1/C=C1/C(=O)NC(=S)N(Cc2ccc(F)cc2)C1=O	35.5µM*	/	0.8%	11.2µM*[quencher]	/	-3.6%
O=c1[nH]c(=S)[nH]c(O)c1N=Nc1ccc(-c2ccccc2)cc1[N+](=O)[O-]	-10.6%	/	-11.3%	?	3.98µM*	0.9%
Cn1c(O)c(/C=C/C=Nc2ccccc2)c(=O)n(C)c1=S	?	-17.2	-4.4%	6.31µM*[fluorescent]	?	-0.1%
O=c1[nH]c(=S)[nH]c(O)c1N=Nc1cc2c(cc1[N+](=O)[O-])OCO2	2.3%	/	0.3%	-20.0%	12.6µM*	5.1%
O=C1CN(C(=O)CN2CCCCC2)C(c2ccccc2)c2cc(Br)ccc2N1 (centres undefined)	6.1%	-91.8*	-4.6%	7.9%	1.4%	6.0%
CCC(=Nc1cc(OC)ccc1OC)c1c(O)[nH]c(=O)[nH]c1=O	5.2%	48.3	4.3%	-5.8%	-10.7%	-3.3%
COc1ccc(Nc2nc(N)nc(CSc3nc4ccccc4s3)n2)cc1	-0.6%	/	-2.7%	15.8µM*[quencher]	?	-1.2%
CCC(=Nc1ccc(OC)cc1OC)c1c(O)[nH]c(=O)[nH]c1=O	2.1%	-95.5*	-2.3%	-0.3%	-1.0%	8.0%
CN1C(=O)C(=Cc2ccc(N3CCOCC3)o2)C(=O)N(C)C1=O	2.0%	-23.6	3.3%	-9.3%	-5.6%	9.2%
CN(C)C1(CNC(=O)c2ccc(Cl)c(S(=O)(=O)NCc3ccco3)c2)CCCCC1	0.4%	?	0.5%	-16.5%	-11.1%	15.6%
CN1C(=O)C(=Cc2ccc(N3CCCCCC3)o2)C(=O)N(C)C1=S	-4.3%	4.0	1.1%	?	12.6µM*	-15.1%
CN(C)CCCNCC(=O)Nc1ccc(Cl)cc1C(=O)c1ccccc1	8.3%	/	-0.4%	1.3%	-5.3%	11.2%
COc1ccc(Nc2cc(C)c3cc(NC(=O)c4ccccc4Cl)ccc3n2)cc1	?	/	-21.6%	8.91µM*[quencher]	3.98µM*	9.2%
O=C(O)c1cccc2c1NC(c1cccc([N+](=O)[O-])c1)C1CC(Sc3ccccc3[N+](=O)[O-])C(Cl)C21 (centres undefined)	?	/	-6.9%	?	31.6µM*	5.0%
SMILES	Tau fibril FP	PNC assembly inh	TexasRed fluor	Tau fluor cs	Tau ThT inhib	TRb SRC2 PPI
O=C1CN=C(c2ccccc2)c2cc(Br)ccc2N1Cc1cc(=O)n2ccccc2n1	3.9%	-87.7*	2.3%	-9.8%	-8.4%	4.0%
CCc1c(C)nc(N)nc1N1N=C1SCC(N)=O	-9.9%	32.6	-4.9%	-8.3%	-8.0%	2.0%
CCN(CC)C1=NC(=[N+](CC)CC)c2ccccc21	-3.4%	-27.1	-0.6%	6.7%	-3.6%	-11.8%
CCc1c(C)nc(N)nc1N1N=C1SC(C(C)=O)C(C)=O	?	/	-2.9%	-19.8%	17.8µM*	6.8%
Cc1ccccc1N1C(=O)CC(=O)NC1=O	?	2.6	0.8%	-28.4%	15.8µM*	5.3%
O=c1[nH]c(=O)n(CCC2=CCCCC2)c(O)c1/C=N/N1CCOCC1	5.7%	/	-2.6%	3.0%	-6.5%	1.0%
Clc1ccc(CNC2CN3CCC2CC3)cc1 (centres undefined)	0.9%	-80.2*	0.1%[53 µM]	14.3%	12.2%	-6.1%[53 µM]
COC(=O)C1(O)CC2OC1(C)n1c3ccccc3c3c4c(c5c6ccccc6n2c5c31)C(=O)NC4 (centres undefined)	11.5%[11.6 µM]	/	-2.8%[11.2 µM]	-28.3%[11.6 µM]	?	0.0%[11.2 µM]
CCOC(=O)C1CCN(/C=C2/C(=O)NC(=S)N(c3cccc(OC)c3)C2=O)CC1	2.2%	/	0.4%	-6.6%	-11.8%	2.9%
Cn1cccc1/C=C1/C(=O)NC(=O)N(Cc2ccc(F)cc2)C1=O	/	/	-7.7%	/	/	-8.6%
CCOC(=O)NC(O)C(Cl)(Cl)Cl (centres undefined)	/	/	-1.7%	/	/	1.9%
O=c1c(C=NCc2cccs2)c(O)n(C2CCCCC2)c(=O)n1C1CCCCC1	-1.2%	-16.0	0.1%	-7.1%	-10.9%	-5.8%
N#Cc1ccccc1Cn1cc(C(=O)c2ccco2)c2ccccc21	?	?	-3.0%	-26.4%	5.3%	-0.3%
CC/C(=N\Nc1cccc2ccccc12)c1c(O)[nH]c(=O)[nH]c1=O	?	2.4	-2.2%	?	28.2µM*	1.0%
CC1(C)C2([N+](=O)[O-])CN3CN(C2)CC1([N+](=O)[O-])C3	6.7%	/	-2.5%	1.9%	-2.7%	0.5%
O=C1NC(=O)C(=C/C=C/c2coc3ccc(Br)cc3c2=O)C(=O)N1	?	/	25.1µM*[fluorescent]	-19.6%	7.94µM*	?
CCC(=NCCC(c1ccccc1)c1ccccc1)c1c(O)[nH]c(=O)[nH]c1=O	-10.6%	-95.9*	-2.3%[53 µM]	-1.5%	-7.2%	-4.9%[53 µM]
CCOC(=O)C1(c2ccccc2)CCN(CC(=O)Nc2cccc3ccccc23)CC1	3.1%	-21.8	-3.2%	-12.7%	?	-3.9%
O=C(CSc1oc(-c2ccccc2)nc1S(=O)(=O)c1ccc(Cl)cc1)Nc1ccc(F)cc1	?	/	1.2%	-25.1%	2.2%	-0.2%
